For one assay, the target named is Furin (Homo sapiens) (UniProt P09958). Nature of the assay: Furin counterscreen qHTS for Zika virus inhibitors (AID 1347149).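 For activity change, negative = inhibition: purified recombinant full-length human furin enzyme at 5 nM; fluorescence gain from furin cutting a BOC-RVRR-AMC peptide substrate over 15 min; top concentration of the series differs between compounds; plate controls were no-inhibitor control for no effect and no-enzyme control for full effect.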 Note: nearly all actives have a fitted effect of over 70% in size. Note: potency is the fitted concentration of half-maximal effect. Summed up:
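Counterscreen measures cleavage of 2 microM BOC-RVRR-AMC, below its ~15 microM Km, by 5 nM full-length human furin at pH 7.0 after a 15-min compound preincubation. Inhibition derives from the 15-min fluorescence increase at 37C.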
In general terms: A counterscreen serves to expose hits that act by an unwanted route or on another target.

Assay [1] can be described thus: Confirmatory screen GU Rhodamine qHTS for Zika virus inhibitors qHTS (AID 1347157). Note: potency is the fitted concentration of half-maximal effect; nearly all actives have a fitted effect of over 70% in size. The note with it: purified enzyme assay, Rhodamine110 substrate fluorescence, 15 min. Summed up: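 In dose–response format, inhibition of unlinked protease (25 nM) was measured with 1.5 microM bis-peptide Rhodamine110 substrate. Aprotinin served as the intraplate control.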
(Quantitative high-throughput screening tests each substance at several concentrations.)

Assay [2] in a line: ZIKV-mCherry secondary qHTS for Zika virus inhibitors (AID 1347158). Note: top concentration of the series differs between compounds. A digest of the protocol:
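This orthogonal imaging screen measured ZIKV-mCherry infection of Vero cells exposed to compound, MOI 1, 48-72 h. Percent infection came from segmented nuclei scored mCherry-positive above 3 SD of negative controls.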

Assay [3] in a line: Confirmatory screen NINDS Rhodamine qHTS for Zika virus inhibitors (AID 1347161). Note: potency is the fitted concentration of half-maximal effect; nearly all actives have a fitted effect of over 60% in size. The note with it: purified enzyme assay, Rhodamine110 substrate fluorescence, 15 min. Summed up: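 Purified linked NS2B-NS3 protease (NS2B hydrophilic domain joined to NS3 protease by flexible linker), 25 nM in 10 mM Tris-HCl pH 8.0, 0.01% Tween 20. Compounds titrated, 15 min preincubation at room temperature; 1.5 microM Rhodamine110 substrate, FITC fluorescence change over 15 min.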

The test system of assay [4] is Zika virus NS2B-NS3 protease (linked construct). As to the kind of experiment: 384 well plate NINDS Rhodamine confirmatory qHTS for Zika virus inhibitors (AID 1347164).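 Note: fluorescence from protease cleavage of Ac-LKRR-rhodamine 110 substrate; potency is the fitted concentration of half-maximal effect; nearly all actives have a fitted effect of over 65% in size.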 A digest of the protocol: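 Linked protease at a final 5 nM, 30 nM or 60 nM was preincubated ~15 min with compounds, then given 10 microM Ac-LKRR-Rhodamine 110. Fluorescence (ex 485/em 538 nm) after 25 min in the dark at room temperature.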

Assay [5] concerns Zika virus NS2B-NS3 protease (unlinked complex). As to the kind of experiment: Primary screen GU Rhodamine qHTS for Zika virus inhibitors: Unlinked NS2B-NS3 protease assay (AID 1347159). For activity change, negative = inhibition: % is set by controls: 0 for no effect and ±100 for the full control effect. Note: nearly all actives have a fitted effect of over 60% in size. Note: potency is the fitted concentration of half-maximal effect. A digest of the protocol: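 Unlinked NS2B/NS3, 25 nM; Rhod110 peptide, 1.5 microM; compounds, up to 114 microM. Reaction run 15 min at RT in 10 mM Tris-HCl pH 8.0, 0.01% Tween 20; kinetic fluorescence change fitted with a 4-parameter Hill model.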

Assay [6] has as its system Zika virus NS2B-NS3 protease (linked construct). Nature of the assay: Primary screen NINDS Rhodamine qHTS for Zika virus inhibitors (AID 1347160). For activity change, negative = inhibition: % is set by controls: 0 for no effect and ±100 for the full control effect. Note: nearly all actives have a fitted effect of over 55% in size. Note: potency is the fitted concentration of half-maximal effect. A digest of the protocol:
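Single-chain NS2B-NS3 protease, 25 nM, pH 8.0; compounds preincubated 15 min. Activity: Rhodamine110 release from 1.5 microM substrate over 15 min, room temperature, data fitted to 4-parameter Hill.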

A short description of assay [7]: HepG2 cells viability qHTS for Zika virus inhibitors (AID 1347168). Note: % is set by controls: 0 for no effect and ±100 for the full control effect. A digest of the protocol:
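Luminescent ATP readout (CellTiter Glo) after 30 min at 37 degrees C gives viability; cells in DMEM + 4% FBS were treated 24 to 48 hours with compound, following overnight attachment.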

The nature of assay [8]: Tertiary RLuc qRT-PCR qHTS assay for Zika virus inhibitors (AID 1347169). Note: top concentration of the series differs between compounds; % is set by controls: 0 for no effect and ±100 for the full control effect; nearly all actives have a fitted effect of over 55% in size. Summed up:
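Vero cells (1,000 per well) plated overnight at 37 degrees C, treated with compound in DMSO, then infected with recombinant ZIKV-RLuc (Cambodian) at MOI 1-2 for 48-72 hrs. Live-cell Renilla luciferase substrate added; luminescence read after 1-1.5 hrs.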
A general note: In qPCR the cycle at which signal appears reflects the starting amount.

Assay [9] has as its system Zika virus NS2B-NS3 protease (linked construct). Nature of the assay: Confirmatory screen NINDS AMC qHTS for Zika virus inhibitors (AID 1347152). Note: potency is the fitted concentration of half-maximal effect; nearly all actives have a fitted effect of over 70% in size. A digest of the protocol:
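Purified NS2B-NS3 protease with NS2B hydrophilic domain linked to NS3 protease domain by flexible linker, 1 nM final in 10 mM Tris-HCl pH 8.0, 0.01% Tween 20. Compounds preincubated 15 min, room temperature; Bz-Nle-KRR-AMC 10 microM (Km 18.3 µM); 15-min fluorescence change, 4-parameter Hill fit.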

Assay [10] has as its system Zika virus NS2B-NS3 protease (unlinked complex). As to the kind of experiment: Confirmatory screen GU AMC qHTS for Zika virus inhibitors (AID 1347153). Note: potency is the fitted concentration of half-maximal effect; nearly all actives have a fitted effect of over 70% in size. The following applies: Recombinant NS2B-NS3 protease, AMC substrate fluorescence. A digest of the protocol: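 Unlinked enzyme 25 nM, Tris pH 8.0/0.01% Tween 20; cpd 15 min RT, dark; + AMC substrate 10 µM (Km 18.3 µM); 340/450 nm read at t0 and 15 min; % inhibition → 4-param fit.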

Assay [11] concerns Zika virus NS2B-NS3 protease (linked). Nature of the assay: 384 well plate NINDS AMC confirmatory qHTS for Zika virus inhibitors (AID 1347163). Note: potency is the fitted concentration of half-maximal effect; nearly all actives have a fitted effect of over 50% in size. A digest of the protocol:
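Enzyme (5, 30 or 60 nM final) first met test compounds for ~15 min. The AMC-tagged peptide Ac-VKTGKR-AMC followed at 30 microM. Fluorescence was then recorded at 25 min and scaled against no-enzyme and no-inhibitor wells.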

The test system of assay [12] is Zika virus NS2B-NS3 protease. Nature of the assay: Primary screen GU AMC qHTS for Zika virus inhibitors (AID 1347154). A digest of the protocol:
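Fluorogenic AMC-substrate cleavage by noncovalent NS2B-NS3 protease complex (25 nM, pH 8.0 Tris buffer with Tween 20) followed for 15 minutes at room temperature (~20% conversion). Percent inhibition from ex340/em450 signal change, fitted by 4-parameter Hill equation.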

Molecules are shown by their SMILES. Inconclusive results are not listed. A number with no mark means an inactive call. Active and inactive are the calls of the source. Calls come from the whole dose curve; as a rule, active = well fitted curve in the direction sought with a large enough effect; inconclusive = small, poorly fitted or top-dose-only effect, or another doubt; inactive = no such curve, though single readings can be large; an effect the other way counts as inactive or inconclusive. Where a SMILES comes first, the peptide text is derived from it. [ ]: non-standard residue; d: D form.

Sequence of Furin (Homo sapiens) (P09958 whole entry, looked up): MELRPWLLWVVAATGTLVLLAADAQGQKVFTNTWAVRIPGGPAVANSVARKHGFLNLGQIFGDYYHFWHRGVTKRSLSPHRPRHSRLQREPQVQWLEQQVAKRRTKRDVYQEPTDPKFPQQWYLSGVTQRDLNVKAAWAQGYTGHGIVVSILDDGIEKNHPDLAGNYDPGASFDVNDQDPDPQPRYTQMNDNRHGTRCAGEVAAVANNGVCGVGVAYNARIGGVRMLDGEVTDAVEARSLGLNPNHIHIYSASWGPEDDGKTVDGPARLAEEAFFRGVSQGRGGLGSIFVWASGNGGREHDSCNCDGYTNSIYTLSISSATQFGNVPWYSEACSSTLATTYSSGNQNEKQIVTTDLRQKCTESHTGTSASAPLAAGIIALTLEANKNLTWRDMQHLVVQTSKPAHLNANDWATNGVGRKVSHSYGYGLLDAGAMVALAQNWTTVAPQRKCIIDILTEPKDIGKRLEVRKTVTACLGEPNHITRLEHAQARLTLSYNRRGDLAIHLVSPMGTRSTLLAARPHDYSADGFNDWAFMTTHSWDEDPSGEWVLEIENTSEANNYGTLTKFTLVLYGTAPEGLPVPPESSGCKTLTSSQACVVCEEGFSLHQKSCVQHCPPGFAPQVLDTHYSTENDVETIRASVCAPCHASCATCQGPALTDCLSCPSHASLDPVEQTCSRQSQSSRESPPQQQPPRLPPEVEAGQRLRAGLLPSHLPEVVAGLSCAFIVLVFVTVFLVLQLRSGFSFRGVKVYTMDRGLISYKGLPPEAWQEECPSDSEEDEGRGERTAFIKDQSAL

Take `Nc1c(N=Nc2ccc(-c3ccc(N=Nc4cc(S(=O)(=O)O)c5ccccc5c4N)cc3)cc2)cc(S(=O)(=O)O)c2ccccc12`: the Potency with Furin (Homo sapiens) is 37.3 µM (active); in [1] it was 2.51 µM (active); in [3] it was 2.24 µM (active); in [4], 7.08 µM (active). Also, the outcome in assay [2] was inactive.
Regarding `CC(C)c1cc2c(c(O)c1O[C@@H]1O[C@H](CO)[C@@H](O)[C@H](O)[C@H]1O)CC1(O)CCC(O)C(C)(C)C1CC2` (stereo partly drawn), the Potency in assay [1] was 17.1 µM (active); in assay [5] it was 20 µM (active); in assay [6] it was 7.94 µM (active); in [3] it was 7.64 µM (active). In addition, the call in [7] was inactive. Further, the Potency result in [8] was “inactive”.
On to `O=C(/C=C/c1c(C(=O)O)[nH]c2cc(Cl)cc(Cl)c12)Nc1ccccc1`, for which the Potency entry (in the assay with Furin (Homo sapiens); in assay [8]) was “inactive” throughout. Besides, the Potency in assay [9] was 44.1 µM (active); in assay [10] it was 44.1 µM (active); in assay [1], 2.78 µM (active); in assay [5], 3.55 µM (active); in assay [6], 3.16 µM (active); in assay [3] it was 2.48 µM (active). Also, the Potency in assay [11] was 1.12 µM (active); in assay [4], 8.91 µM (active). Also, the compound was called inactive in assay [2] and in [7].
For the compound `CCOC(=O)C1=CC2(CC)CCCN3CCc4c(n1c1ccccc41)C32` (stereo not drawn), the outcome in assay [12] was inactive.
Consider `O=C(O)c1cnn(-c2nc3cc(OC(F)(F)F)c(Cl)cc3[nH]2)c1`, for which the Potency with Furin (Homo sapiens) is 90.2 µM (active); in assay [9], 40.3 µM (active); in [10] it was 32 µM (active); in assay [1], 12.7 µM (active); in assay [5] it was 5.01 µM (active); in assay [6] it was 2 µM (active). Further, the Potency in [3] is 5.69 µM (active); in [4], 0.794 µM (active). Moreover, the compound was called inactive in assay [2] and in [7].
As for `Cc1nn(C)c(COc2ccc(N3CCN(S(=O)(=O)N(C)C)CC3)cc2)c1-c1cccc2c(CCCOc3cccc4ccccc34)c(C(=O)O)n(CCN3CCOCC3)c12`, the Potency in assay [1] is 1.75 µM (active); in assay [5], 4.47 µM (active); in [3], 1.56 µM (active). For the same compound, the Potency entry in [6] and in assay [8] was “inactive” each time.
Consider `CC(=O)O[C@@H]1[C@H](O[C@@H]2O[C@H](CO)[C@@H](O)[C@H](O)[C@H]2O)[C@@H](O[C@@H]2O[C@@H](C)[C@H](O)[C@@H](O[C@@H]3O[C@H](CO)[C@@H](O)[C@H](O)[C@H]3O)[C@H]2O)[C@H](OC(=O)C23CCC4(C)C(=CCC5C6(C)CC(O)C(O[C@@H]7O[C@H](C(=O)O)[C@@H](O)[C@H](O)[C@H]7O)C(C)(C(=O)O)C6CCC54C)C2CC(C)(C)CC3O)O[C@@H]1C` (stereo partly drawn), for which the activity change, negative = inhibition is 7.44% [at 19.1 µM] in assay [5] and 3.1% [at 10.7 µM] in [6].
With `COc1ccc2c(c1O)OC[C@H]1c3ccc(O)cc3O[C@@H]21`, the Potency entry in assay [5] and in assay [6] was “inactive” each time.
As to `N[C@H]1C[C@H]1c1ccc(-c2cccc(O)c2)cc1`, the Potency entry in [5] and in assay [6] was “inactive” in each case.
With `O=S(=O)(NC1CCNCC1)c1cc(S(=O)(=O)c2ccccc2)ccc1C(F)(F)F`, the Potency entry in assay [5] and in [6] was “inactive” throughout.
Turning to `CC1CC(=O)C2=C(O1)OC1(C)CCC3C(C)(C)C=CC(=O)C3(C)C1C2` (stereo not drawn), the Potency in assay [5] is 28.2 µM (active); in assay [6] it was 12.6 µM (active).
On to `C[C@@H]1CC[C@]2(C)C3(C)CC[C@@]2(OC3=O)[C@@]12C[C@H](c1ccoc1)OC2=O`, for which the Potency result in assay [5] and in assay [6] was “inactive” in each case.
`CCN[C@@H]1C[C@H](N)[C@@H](O[C@H]2OC(CN)=CC[C@H]2N)[C@H](O)[C@H]1O[C@H]1OC[C@](C)(O)[C@H](NC)[C@H]1O`: the Potency entry in [5] and in [6] was “inactive” each time.
Turning to `CCC(=O)O[C@]1(C(=O)CCl)[C@@H](C)C[C@H]2[C@@H]3C[C@H](F)C4=CC(=O)C=C[C@]4(C)[C@@]3(F)[C@@H](O)C[C@@]21C`, the Potency result in assay [5] and in [6] was “inactive” in each case.
Turning to `C=C1C(O[C@@H]2O[C@H](CO)[C@@H](O)[C@H](O)[C@@H]2O)CC2C(C)(C)C(O)CCC2(C)C1CC/C(C)=C\CO` (stereo partly drawn), the Potency entry in assay [5] and in assay [6] was “inactive” each time.
Regarding `CO[C@@H]1COCC[C@@H]1N[C@@H]1CC[C@@](C(=O)N2CCc3ncc(C(F)(F)F)cc3C2)(C(C)C)C1`, the Potency result in assay [5] and in assay [6] was “inactive” in each case.
With `COc1ccccc1CC(C(=O)O)N(C)C(=O)c1ccccc1` (stereo not drawn), the Potency result in assay [5] and in [6] was “inactive” in each case.
With `CC(=O)N[C@H](Cc1ccc(O)cc1)C(=O)N[C@H](CCCN=C(N)N)C(=O)N[C@H](Cc1ccccc1)C(N)=O` (Ac-[dY]-[dR]-[dF]-NH2), the Potency result in assay [5] and in assay [6] was “inactive” throughout.

The values are drawn from PubChem BioAssay (NCATS).
